Bioassay records as filed in PubChem BioAssay.
ELG1 DNA repair – qHTS screen for small molecules that inhibit ELG1-dependent DNA repair in human embryonic kidney (HEK293T) cells expressing luciferase-tagged ELG1. hit rate 2.3% among 330,000. HEK293T ELG1-luciferase reporter, luminescence, 16 h; DNA damage induced by 5-fluorouridine. AID 504467, 2011. Potency, µM (top dose mostly 46.1 µM), hits mostly inhibitors; further: nearly all actives have a fitted effect of over 55% in size
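Quantitative HTS, concentration-response format. 2,000 cells/well co-treated with 5-fluorouridine and compound, 16 hr in 5% CO2 at 37 °C; ONE-Glo luminescence read after 30 min.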
RORgamma inh – qHTS for inhibitors of ROR gamma transcriptional activity | Nuclear receptor ROR-gamma (Mus musculus), P51450 | AID 2551, 2010 | Potency, µM (titrated, usually from 53.6 µM), usual class: inhibitors | Drosophila S2 Gal4-RORgamma UAS-luciferase reporter, 20 h | hit rate 5.4% among 310,000; further: nearly all actives have a fitted effect of over 60% in size
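Luminescence from a UAS-regulated Photinus luciferase reporter in stably transfected Drosophila Schneider cells is measured; decreased signal marks ROR gamma inhibition. Fusion expression is induced by 700 uM copper sulfate for 20 hr.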
VP16 counter – VP16 counterscreen qHTS for inhibitors of ROR gamma transcriptional activity; Drosophila S2 Gal4-VP16 UAS-luciferase, luminescence, 20 h; Potency, µM (highest dose often 53.6 µM), actives largely listed as inhibitors; hit rate 3.5% among 310,000;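 further: Gal4-VP16 expression switched on by copper sulfate through the metallothionein promoter; nearly all actives have a fitted effect of over 50% in size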
TDP1 cell CPT – qHTS for Inhibitors of human tyrosyl-DNA phosphodiesterase 1 (TDP1): qHTS in cells in presence of CPT; chicken DT40 Tdp1-/-;hTDP1 cells + 20 nM CPT, ATP luminescence, 48 h; Potency, µM (series often up to 46.2 µM), most hits filed as inhibitors; hit rate 12% among 420,000; further: nearly all actives have a fitted effect of over 55% in size
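Chicken DT40 Tdp1-/- cells stably complemented with human TDP1 were seeded at 400 cells/well in medium containing 20 nM camptothecin, exposed to pin-transferred compounds, and grown at 37 °C for at least 48 hr. Viability was read as ATP luminescence.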
DT40 TDP1 no CPT – qHTS for Inhibitors of human tyrosyl-DNA phosphodiesterase 1 (TDP1): qHTS in cells in absence of CPT; hit rate 15% among 420,000; AID 686978, 2013; DT40 Tdp1-/- hTDP1 cells, no CPT, ATP luminescence, 48 h; Potency, µM (doses to about 46.2 µM), usual class: inhibitors; further: nearly all actives have a fitted effect of over 55% in size
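A cellular qHTS used chicken DT40 cells lacking endogenous Tdp1 but carrying stably transfected human TDP1. Compounds were applied without camptothecin, and cell growth kinetics were judged by ATP-dependent luminescence after ≥48 hr.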
ALOX12 inh – Primary qHTS assay for inhibitors of human arachidonate 12S-lipoxygenase (ALOX12): Round 2; hit rate 1.1% among 580,000; Potency, µM (highest dose often 108 µM), most hits filed as inhibitors; purified 12hLO, xylenol orange hydroperoxide absorbance; Polyunsaturated fatty acid lipoxygenase ALOX12 (Homo sapiens), P18054
Target sequence (P18054 whole entry, looked up): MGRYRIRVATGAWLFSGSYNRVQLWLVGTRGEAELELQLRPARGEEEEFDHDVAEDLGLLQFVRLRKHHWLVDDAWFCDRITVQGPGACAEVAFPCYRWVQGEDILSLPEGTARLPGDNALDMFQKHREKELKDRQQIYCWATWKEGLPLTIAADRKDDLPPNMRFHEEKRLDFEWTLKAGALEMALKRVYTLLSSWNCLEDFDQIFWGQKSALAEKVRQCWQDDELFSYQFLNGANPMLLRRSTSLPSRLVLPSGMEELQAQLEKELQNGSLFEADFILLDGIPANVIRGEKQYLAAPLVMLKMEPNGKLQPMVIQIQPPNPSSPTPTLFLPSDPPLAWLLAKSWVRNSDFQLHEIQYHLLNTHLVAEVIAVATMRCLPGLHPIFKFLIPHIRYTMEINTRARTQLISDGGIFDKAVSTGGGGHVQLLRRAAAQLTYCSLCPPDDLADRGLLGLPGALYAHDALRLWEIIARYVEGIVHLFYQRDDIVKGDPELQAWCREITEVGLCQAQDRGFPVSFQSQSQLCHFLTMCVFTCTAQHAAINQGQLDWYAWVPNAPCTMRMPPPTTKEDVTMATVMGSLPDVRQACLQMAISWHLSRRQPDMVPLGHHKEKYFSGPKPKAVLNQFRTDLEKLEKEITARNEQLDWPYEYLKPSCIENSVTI
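Purified human 12hLO at 150 nM in 25 mM Hepes, 0.01% Triton X-100, pH 7.0, preincubated 15 min at room temperature with compound. Reaction started with 40 uM arachidonic acid, 30 min at room temperature. Hydroperoxide measured by Fe-xylenol orange, 573/405 nm absorbance ratio.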
A number is an active result; [ ] = dose if it differs, or a comment. Shown are actives, neighbours in structure and some others; about 15% of the full set was active somewhere. The call rests on the fitted dose curve; in most records, active means well fitted curve in the direction sought with a large enough effect; inconclusive means small, poorly fitted or top-dose-only effect, or another doubt; inactive means no such curve, though single readings can be large; an effect the other way counts as inactive or inconclusive.

What do the screens show for `COC1=CC(=O)C=C(OC)C1(O)CC(C)=O`?
TDP1 cell CPT: 4.11µM; DT40 TDP1 no CPT: 3.66µM; ALOX12 inh: inactive

How did COc1ccc(OC)c(NC(=O)c2oc3c(c2C)C(O)CC(C)(C)C3)c1 (stereo not drawn) do in these assays?
ELG1 DNA repair: inactive; RORgamma inh: inactive; VP16 counter: inactive; TDP1 cell CPT: 15µM; DT40 TDP1 no CPT: inconclusive; ALOX12 inh: inactive

How did Cc1oc(C)c2c(=O)ccc3c(c12)OC(N)=C(C#N)C3c1ccc(F)cc1 (stereo not drawn) do in these assays?
ELG1 DNA repair: inactive; RORgamma inh: inactive; VP16 counter: inactive; TDP1 cell CPT: inconclusive; DT40 TDP1 no CPT: inconclusive; ALOX12 inh: inconclusive

What do the screens show for `COc1ccc(CCN2CC(NC(=O)c3csc(C)n3)CC2=O)cc1` (stereo not drawn)?
ALOX12 inh: inactive

How did CN(C)CCCN(C(=O)/C=C/c1cccs1)c1nc2c(F)cccc2s1 do in these assays?
ELG1 DNA repair: inactive; RORgamma inh: inconclusive; VP16 counter: inactive; TDP1 cell CPT: 20.6µM; DT40 TDP1 no CPT: 20.6µM; ALOX12 inh: inactive

Results for Cc1c(O)ccc2c(CN3CCC(O)CC3)cc(=O)oc12 ?
ALOX12 inh: inactive

How did COc1ccc2ccc(OC)c(/C=N/NC(=O)c3cc4ccccc4o3)c2c1 do in these assays?
TDP1 cell CPT: inconclusive; DT40 TDP1 no CPT: 18µM; ALOX12 inh: inactive

Results for COc1cc2nc(NC(=O)c3ccc(S(=O)(=O)N4CCc5ccccc54)cc3)sc2cc1OC ?
TDP1 cell CPT: 20.6µM; DT40 TDP1 no CPT: 14.6µM; ALOX12 inh: inconclusive

How did C[C@@H]1C[C@@H]([C@@H](C)CC2CC(=O)NC(=O)C2)C(=O)[C@@H](C)C1 do in these assays?
RORgamma inh: 0.224µM; VP16 counter: inactive

How did Cc1cc(C)cc(N=Cc2ccc([N+](=O)[O-])s2)c1 do in these assays?
ELG1 DNA repair: inconclusive; RORgamma inh: inconclusive; VP16 counter: 18µM; TDP1 cell CPT: 2.6µM; DT40 TDP1 no CPT: 2.6µM; ALOX12 inh: inactive

Results for CCOC(=O)C1CCCN(S(=O)(=O)c2csc(C(N)=O)c2)C1 (stereo not drawn) ?
TDP1 cell CPT: inconclusive; DT40 TDP1 no CPT: 14.6µM; ALOX12 inh: inactive

How did CN1CCN(C(=S)NC(=O)/C=C/c2cccs2)CC1 do in these assays?
ELG1 DNA repair: inconclusive; RORgamma inh: 10µM; VP16 counter: inconclusive; TDP1 cell CPT: inactive; DT40 TDP1 no CPT: inactive; ALOX12 inh: inconclusive

How did COc1ccc(CNC(=S)N/N=C/c2ccc(O)c(OC)c2)cc1 do in these assays?
ELG1 DNA repair: inactive; RORgamma inh: 10µM; VP16 counter: 16µM; TDP1 cell CPT: inactive; DT40 TDP1 no CPT: inactive; ALOX12 inh: 32µM

How did CN1CCCC(CC2c3ccccc3Sc3ccccc32)C1 (stereo not drawn) do in these assays?
ELG1 DNA repair: inactive; TDP1 cell CPT: inconclusive; DT40 TDP1 no CPT: 8.1µM; ALOX12 inh: inactive

What do the screens show for `Cc1ccc(Cl)cc1Nc1nn2c(=O)c3ccc(C(=O)NC4CCCCC4)cc3nc2s1`?
TDP1 cell CPT: inactive; DT40 TDP1 no CPT: inactive; ALOX12 inh: inactive

How did Cc1cc(CSc2ncccc2C(=O)Nc2ccnn2Cc2ccccc2)no1 do in these assays?
ALOX12 inh: inactive

Results for COc1ccc(NC(=O)COC(=O)c2cc(OC)c(OC)cc2NC(=O)c2ccco2)cc1OC ?
ELG1 DNA repair: 23.1µM; RORgamma inh: inactive; VP16 counter: inconclusive; TDP1 cell CPT: inconclusive; DT40 TDP1 no CPT: 20.6µM; ALOX12 inh: inactive

What do the screens show for `Cc1ccc(NC(=O)N2C[C@@H](Oc3ccccc3)C[C@H]2C(=O)N2CCOCC2)cc1C`?
ALOX12 inh: inactive

What do the screens show for `CCC(=O)N1c2ccc(S(=O)(=O)CCC(=O)Nc3ccc(Br)c(C)c3)cc2CC1C` (stereo not drawn)?
TDP1 cell CPT: 18.4µM; DT40 TDP1 no CPT: 20.6µM; ALOX12 inh: inconclusive

What do the screens show for `COc1cc(CNCC2CCOCC2)ccc1OCC(O)CN(C)C1CCCCC1` (stereo not drawn)?
ALOX12 inh: inactive

How did COc1ccccc1NC(=S)Nc1ccccc1F do in these assays?
ELG1 DNA repair: inactive; RORgamma inh: inconclusive; VP16 counter: inconclusive; TDP1 cell CPT: inconclusive; DT40 TDP1 no CPT: inconclusive; ALOX12 inh: inactive

How did CCCCc1c(O)nc(SCC(=O)N2CCOCC2)n(-c2ccc(C)cc2)c1=O do in these assays?
TDP1 cell CPT: inactive; DT40 TDP1 no CPT: inconclusive; ALOX12 inh: inactive

Results for COc1cccc(C2CC(=O)Nc3cc(OC)c(OC)cc32)c1 (stereo not drawn) ?
ELG1 DNA repair: inactive; RORgamma inh: inconclusive; VP16 counter: inactive; TDP1 cell CPT: inactive; DT40 TDP1 no CPT: inactive; ALOX12 inh: inactive

Results for Cn1c(=O)c2c(nc(CN(Cc3ccccc3)Cc3ccccc3)n2Cc2ccccc2)n(C)c1=O ?
ALOX12 inh: inactive

What do the screens show for `O=C(NC(=S)N1CCOCC1)c1ccc([N+](=O)[O-])cc1`?
ELG1 DNA repair: inconclusive; RORgamma inh: 1.4µM; VP16 counter: 2.2µM; TDP1 cell CPT: inactive; DT40 TDP1 no CPT: inactive; ALOX12 inh: inactive

Results for Cc1noc(C)c1S(=O)(=O)N1CCC(C(=O)NC2CCN(Cc3ccccc3)CC2)CC1 ?
ELG1 DNA repair: inconclusive; RORgamma inh: inactive; VP16 counter: inactive; TDP1 cell CPT: inconclusive; DT40 TDP1 no CPT: 11µM; ALOX12 inh: inactive

Results for CCOc1ccc(CN2CCC(C(=O)N3CCN(c4ccccc4F)CC3)CC2)cc1OC ?
ELG1 DNA repair: inactive; RORgamma inh: inactive[0.365 µM]; TDP1 cell CPT: inactive; DT40 TDP1 no CPT: inactive; ALOX12 inh: inconclusive

What do the screens show for `CN(C)S(=O)(=O)c1ccc(NC(=O)Cc2cc(Cl)c3c(c2)OCCCO3)cc1`?
ALOX12 inh: inactive

How did Cc1cc(C)n(Cc2ccc(-c3nc(C)no3)cc2)n1 do in these assays?
ALOX12 inh: inactive

What do the screens show for `Cc1ccc(C)c(NC(=O)Cn2nnc(C(=O)NCc3ccco3)c2N)c1`?
ELG1 DNA repair: inactive; RORgamma inh: inactive; VP16 counter: inactive; TDP1 cell CPT: 1.3µM; DT40 TDP1 no CPT: 1.16µM; ALOX12 inh: inactive
